Source: PubChem BioAssay (NCATS)
“And” between values parts separate entries of the source, which are not always exact repeats. Identical values can stand only once. Records with an inconclusive call do not appear. The source made the active and inactive calls. Unless noted, the call rests on the fitted dose curve; in most records, active means well fitted curve in the direction sought with a large enough effect; inconclusive means small, poorly fitted or top-dose-only effect, or another doubt; inactive means no such curve, though single readings can be large; an effect the other way counts as inactive or inconclusive.

Legend:
[1] = Cell Viability - BJ (AID 421; calls by dose curve;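 further: potency means the concentration at half of the fitted maximal effect; cells exposed to compound for 40 hours at 37 °C before readout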); settings: BJ fibroblast viability, qHTS
How it was run: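 Cytotoxicity as drop in intracellular ATP (CellTiter-Glo, 20 min RT) after 40 hr compound exposure of BJ fibroblasts at 37 °C. Titrations scaled between DMSO and 100 uM tamoxifen, Hill-fitted for AC50.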

[2] = Cell Viability - HepG2 (AID 433; calls by dose curve;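 further: potency means the concentration at half of the fitted maximal effect; potency for ATP loss meaning cytotoxicity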); settings: qHTS
How it was run: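 Cytotoxicity is scored as loss of intracellular ATP in HepG2 cells exposed to compounds for 40 h. Concentration-response curves, normalized to DMSO and 100 uM tamoxifen, give AC50 values.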

[3] = Cell Viability - HUV-EC-C (AID 542); settings: HUV-EC-C endothelial cell viability, qHTS; series mostly up to 92.2 µM; further: on the % scale 0 is the no-effect control and ±100 the full control effect; nearly all actives have a fitted effect of over 35% in size
How it was run: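 Concentration-dependent ATP loss in HUV-EC-C cells is the measure. Exposure lasts 40 hr at 37 °C; luminescence follows CellTiter-Glo addition, and Hill fits give AC50.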

[4] = Cell Viability - Mesenchymal (AID 546); settings: mesenchymal cells viability, qHTS; activity change, negative = cytotoxicity: at 91.7 µM (top of the series);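 further: cells exposed to compound for 40 hours before reading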
How it was run: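 CellTiter-Glo luminescence (intracellular ATP, 20 min room temperature) after 40 hr compound exposure at 37 °C of 1000 glomerulus-derived human kidney mesenchymal cells/well; AC50 values obtained by fitting qHTS concentration-response data to the Hill equation.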

[5] = Cellular Toxicity (caspase-3) Jurkat (AID 655); settings: Jurkat caspase-3 activation, luminescence; caspase-3 activation: at 92.2 µM (top of the series), DMSO = 0%, tamoxifen = 100%;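 further: cells exposed to compound for 16 h at 37 °C before reading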
How it was run: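 Caspase 3/7 activation is scored as increased luminescence in Jurkat cells cultured with compound for 16 hours in complete medium. AC50 values come from Hill fits of qHTS concentration-response data normalized to DMSO and 100 uM tamoxifen controls.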

[6] = Cellular Toxicity (caspase-3) NIH 3T3 (AID 666); settings: NIH 3T3 caspase-3 activation, apoptosis/toxicity, 0% DMSO, 100% is 100 µM tamoxifen; series mostly up to 92.2 µM;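 further: caspase signal read after 16 h compound exposure; 0% = DMSO basal and 100% = 100 µM tamoxifen stimulation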
How it was run: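 Activity: caspase-3/7 induction, NIH 3T3 cells, 16 hr treatment at 37°C, luminescent Caspase-Glo detection; AC50 via Hill equation.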

[7] = Cell Viability - LYMP1-002 - Assay at 16 hr (AID 948); settings: LYMP1-002 lymphoblastoid cell viability; series mostly up to 92.2 µM;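 further: 0% = DMSO alone and full effect = 92 µM tetraoctylammonium bromide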
How it was run: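 Acute cytotoxicity is scored as a concentration-dependent fall in intracellular ATP in a human lymphoblastoid line (LYMP1-002) after 16 hr compound exposure at 37 C, measured by luciferase luminescence.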

[8] = MultiTox-Fluor Cytotoxicity Assay - LYMP1-002 - Live Cells (AID 955); settings: LYMP1-002 lymphoblastoid live-cell protease fluorescence viability; series mostly up to 46.1 µM; further: on the % scale 0 is the no-effect control and ±100 the full control effect
How it was run: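 In this qHTS viability format, lymphoblastoid cells (LYMP1-002, human) received compound for 16 hr at 37 C. Fluorogenic GF-AFC cleavage by viable cells was detected at 405/510 nm after 1 h at room temperature.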

[9] = Cell Viability - LYMP2-011 (AID 969); settings: LYMP2-011 lymphoblastoid cells viability; series mostly up to 92.2 µM;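 further: cells exposed to compound for 24 hours; 0% = DMSO only and full inhibition = 92 µM tetraoctylammonium bromide; nearly all actives have a fitted effect of over 60% in size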
How it was run: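 Cells seeded at 2500 per well rest 5 hr before compound addition, then incubate 24 hr at 37 C. CellTiter-Glo reagent is added for 30 min at room temperature before luminescence detection.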

[10] = Cell Viability - LYMP2-013 (AID 970); settings: LYMP2-013 lymphoblastoid cells viability; series mostly up to 92.2 µM;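 further: cells exposed to compound for 24 h at 37 °C; 0% = DMSO only and full inhibition = tetraoctylammonium bromide control; nearly all actives have a fitted effect of over 55% in size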
How it was run: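 In complete culture medium, human lymphoblastoid cells were dosed for 24 hr at 37 C, with tetraoctylammonium bromide (6.4pM to 92 uM) as positive control. Viability reflects luciferase-based ATP signal; AC50 derived from concentration-response curves.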

[11] = Cell Viability - LYMP2-023 (AID 975); settings: LYMP2-023 lymphoblastoid cell viability; series mostly up to 92.2 µM;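 further: cellular ATP measured by luciferase luminescence as viability proxy; cells exposed to compound for 24 hours at 37 °C; plate controls were DMSO only for no effect and 92 µM tetraoctylammonium bromide control for full effect; nearly all actives have a fitted effect of over 55% in size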
How it was run: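 In this qHTS, ATP-based luciferase luminescence (CellTiter-Glo) is quantified in human lymphoblastoid cells after 24 hr compound treatment at 37 C; tetraoctylammonium bromide serves as positive control. Concentration-response curves are Hill-fitted to give AC50.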

[12] = Cell Viability - LYMP2-025 (AID 976); settings: LYMP2-025 lymphoblastoid cell viability; series mostly up to 92.2 µM;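 further: cells exposed to compound for 24 h at 37 °C; plate controls were DMSO only for no effect and tetraoctylammonium bromide control for full effect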
How it was run: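 Luminescent ATP readout after 24 hr treatment of a human lymphoblastoid line (LYMP2-025, 2500 cells/well, 37 C). Reagent developed 30 min at room temperature; AC50 fitted with the Hill equation.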

[13] = Cell Viability - LYMP2-007 (AID 979); settings: LYMP2-007 lymphoblastoid cell viability; series mostly up to 92.2 µM;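 further: cells exposed to compound for 24 h before reading; 0% = DMSO only and the negative end = 92 µM tetraoctylammonium bromide; nearly all actives have a fitted effect of over 60% in size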
How it was run: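 Measured via luciferase-based ATP quantitation: lymphoblastoid cells, 24 hr compound exposure at 37 C, AC50 from Hill fits.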

[14] = Cell Viability - LYMP2-008 (AID 980); settings: LYMP2-008 lymphoblastoid cell viability, qHTS; series mostly up to 92.2 µM;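 further: cells exposed to compound for 24 h at 37 °C; on the % scale 0 is the no-effect control and ±100 the full control effect; nearly all actives have a fitted effect of over 60% in size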
How it was run: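 Measured: ATP-dependent luminescence, proportional to viable cell number, in human lymphoblastoid cells treated 24 hr with compound in complete culture medium. Values are AC50s from Hill-equation modelling of qHTS titrations.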

[15] = Cell Viability - LYMP2-014 (AID 983); settings: LYMP2-014 lymphoblastoid cells, viability qHTS; series mostly up to 92.2 µM;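 further: cells exposed to compound for 24 h at 37 °C; plate controls were DMSO only for no effect and 92 µM tetraoctylammonium bromide for full effect; nearly all actives have a fitted effect of over 50% in size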
How it was run: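 Quantitative HTS in lymphoblastoid cells: 24 hr compound exposure, then CellTiter-Glo ATP luminescence. Positive control was tetraoctylammonium bromide, 6.4pM to 92 uM.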

[16] = Cell Viability - LYMP2-016 (AID 984); settings: LYMP2-016 lymphoblastoid cell viability, qHTS; series mostly up to 92.2 µM;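 further: cells exposed to compound for 24 hours at 37 °C; on the % scale 0 is the no-effect control and ±100 the full control effect; nearly all actives have a fitted effect of over 55% in size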
How it was run: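 Acute toxicity in a Coriell human lymphoblastoid line is scored as loss of intracellular ATP over 24 h of treatment in complete medium. CellTiter-Glo signal is fitted across concentrations with the Hill equation to give AC50.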

[17] = Cell Viability - LYMP2-018 (AID 985); settings: LYMP2-018 lymphoblastoid cells, viability (qHTS); series mostly up to 92.2 µM;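 further: plate controls were DMSO only for no effect and tetraoctylammonium bromide at 92 µM for full effect; nearly all actives have a fitted effect of over 50% in size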
How it was run: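 In this qHTS viability assay, cells are treated for 24 hr and cellular ATP is quantified by luciferase-based luminescence, with tetraoctylammonium bromide as positive control.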

[18] = Cell Viability - LYMP2-026 (AID 989); settings: LYMP2-026 lymphoblastoid cell viability, qHTS; series mostly up to 92.2 µM;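 further: cells exposed to compound for 24 h at 37 °C; on the % scale 0 is the no-effect control and ±100 the full control effect; nearly all actives have a fitted effect of over 50% in size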
How it was run: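 Acute toxicity screen in complete culture medium, with 24 hr compound exposure at 37 C. Viability read as cellular ATP via luciferase reaction, with tetraoctylammonium bromide (6.4pM to 92 uM) as positive control.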

[19] = Cell Viability - LYMP1-002 - Assay at 40 hr (AID 994); settings: LYMP1-002 lymphoblastoid cell viability; series mostly up to 92.2 µM;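 further: 0% = DMSO only and full inhibition = 92 µM tetraoctylammonium bromide; nearly all actives have a fitted effect of over 60% in size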
How it was run: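 Concentration-dependent ATP loss after 40 hr treatment at 37 C defined toxicity; AC50 values were obtained by fitting the standard Hill equation.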

[20] = qHTS assay for cell viability of HEK293 cells (AID 743288); settings: ATP luminescence (CellTiter-Glo), 18 h; max response: stronger effect = lower value; further: on the % scale 0 is the no-effect control and ±100 the full control effect; nearly all actives have a fitted effect of over 50% in size
How it was run: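 Quantitative high-throughput screen: compounds were pinned onto parental HEK293 cells (2,000 per well) after a minimum 5 h settling at 37 C, incubated 18 h at 37 C, and intracellular ATP measured by luciferase luminescence.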

CCCCOC(=O)COc1ccc(Cl)cc1Cl
inactive: Potency [1] > 92 µM | Potency [2] > 92 µM | Potency [3] | Potency [4] | Potency [5] | outcome [6] | Potency [7] | outcome [8] | Potency [9] | Potency [10] | Potency [11] | Potency [12] | Potency [13] | Potency [14] | Potency [15] | Potency [16] | Potency [17] | Potency [18] | Potency [19] | max response [20] -2.46% and -7.81%

CCCCNCC
inactive: Potency [1] > 92 µM | Potency [2] > 92 µM | Potency [3] | Potency [4] | Potency [5] | outcome [6] | Potency [7] | outcome [8] | Potency [9] | Potency [10] | Potency [11] | Potency [12] | Potency [13] | Potency [14] | Potency [15] | Potency [16] | Potency [17] | Potency [18] | Potency [19] | max response [20] -3.61%

C/C(Cl)=C/CCl
inactive: Potency [1] > 92 µM | Potency [2] > 92 µM | Potency [3] | Potency [4] | Potency [5] | outcome [6] | Potency [7] | outcome [8] | Potency [9] | Potency [10] | Potency [11] | Potency [12] | Potency [13] | Potency [14] | Potency [15] | Potency [16] | Potency [17] | Potency [18] | Potency [19] | max response [20] -11.4%

Cc1c(N)cccc1Cl
inactive: Potency [1] > 92 µM | Potency [2] > 92 µM | Potency [3] | Potency [4] | Potency [5] | outcome [6] | Potency [7] | outcome [8] | Potency [9] | Potency [10] | Potency [11] | Potency [12] | Potency [13] | Potency [14] | Potency [15] | Potency [16] | Potency [17] | Potency [18] | Potency [19] | max response [20] 0.674%

O=C(OCc1ccccc1)c1ccccc1O
inactive: Potency [1] > 92 µM | Potency [2] > 92 µM | Potency [3] | Potency [4] | Potency [5] | outcome [6] | Potency [7] | outcome [8] | Potency [9] | Potency [10] | Potency [11] | Potency [12] | Potency [13] | Potency [14] | Potency [15] | Potency [16] | Potency [17] | Potency [18] | Potency [19] | max response [20] 9.47% and -5.04%

CCOC(=O)C1OC1c1ccccc1 (stereo not given)
inactive: Potency [1] > 92 µM | Potency [2] > 92 µM | Potency [3] | Potency [4] | Potency [5] | outcome [6] | Potency [7] | outcome [8] | Potency [9] | Potency [10] | Potency [11] | Potency [12] | Potency [13] | Potency [14] | Potency [15] | Potency [16] | Potency [17] | Potency [18] | Potency [19] | max response [20] -1.14%

COc1cc(-c2ccc(N=C=O)c(OC)c2)ccc1N=C=O
inactive: Potency [1] > 92 µM | Potency [2] > 92 µM | Potency [3] | Potency [4] | Potency [5] | outcome [6] | Potency [7] | outcome [8] | Potency [9] | Potency [10] | Potency [11] | Potency [12] | Potency [13] | Potency [14] | Potency [15] | Potency [16] | Potency [17] | Potency [18] | Potency [19] | max response [20] -1.14% and -5.75%

c1ccncc1
inactive: Potency [1] > 92 µM | Potency [2] > 92 µM | Potency [3] | Potency [4] | Potency [5] | outcome [6] | Potency [7] | outcome [8] | Potency [9] | Potency [10] | Potency [11] | Potency [12] | Potency [13] | Potency [14] | Potency [15] | Potency [16] | Potency [17] | Potency [18] | Potency [19] | max response [20] 1.01%

Cc1cccnc1
inactive: Potency [1] > 92 µM | Potency [2] > 92 µM | Potency [3] | Potency [4] | Potency [5] | outcome [6] | Potency [7] | outcome [8] | Potency [9] | Potency [10] | Potency [11] | Potency [12] | Potency [13] | Potency [14] | Potency [15] | Potency [16] | Potency [17] | Potency [18] | Potency [19] | max response [20] -8.35%

CCC(Cl)CC(Cl)C(Cl)C(Cl)C(Cl)C(C)Cl (stereo not given)
inactive: Potency [1] > 92 µM | Potency [2] > 92 µM | Potency [3] | Potency [4] | Potency [5] | outcome [6] | Potency [7] | outcome [8] | Potency [9] | Potency [10] | Potency [11] | Potency [12] | Potency [13] | Potency [14] | Potency [15] | Potency [16] | Potency [17] | Potency [18] | Potency [19] | max response [20] 0.239%

c1ccc(CSCc2ccccc2)cc1
inactive: Potency [1] > 92 µM | Potency [2] > 92 µM | Potency [3] | Potency [4] | Potency [5] | outcome [6] | Potency [7] | outcome [8] | Potency [9] | Potency [10] | Potency [11] | Potency [12] | Potency [13] | Potency [14] | Potency [15] | Potency [16] | Potency [17] | Potency [18] | Potency [19] | max response [20] 1.27%

CCCC(=O)OC(=O)CCC
inactive: Potency [1] > 92 µM | Potency [2] > 92 µM | Potency [3] | Potency [4] | Potency [5] | outcome [6] | Potency [7] | outcome [8] | Potency [9] | Potency [10] | Potency [11] | Potency [12] | Potency [13] | Potency [14] | Potency [15] | Potency [16] | Potency [17] | Potency [18] | Potency [19] | max response [20] -4.88% and -8.13%
